Data taken from PubChem BioAssay (NCI).
About 83,000 compounds went through this panel and 20% of them were active in at least one assay; those are over-represented in the sample as a whole.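 Step 1: grow cells in 96-well plates. Step 2: add test compound at a single concentration. Step 3: incubate 48 h. Step 4: record percent growth.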 A number with no mark means an inactive call. Activity calls are given as the source filed them. The calls were made as follows: active = growth percent below 10; inactive = the rest.

Columns and labels:
Experiment in all cases: NCI-60 one-dose screen, 48 h (100 = growth as untreated, 0 = no growth, -100 = all killed)
Conditions in all cases: 10 µM unless noted
NCI-H23 lung = tested on: NCI-H23 lung
NCI-H226 lung = tested on: NCI-H226 lung
NCI-H322M lung = tested on: NCI-H322M lung
HOP-62 NSCLC = tested on: HOP-62 NSCLC
NCI-H460 lung = tested on: NCI-H460 lung
HOP-92 NSCLC = tested on: HOP-92 NSCLC
NCI-H522 lung = tested on: NCI-H522 lung
A549/ATCC NSCLC = tested on: A549/ATCC NSCLC
786-0 renal = tested on: 786-0 renal
COLO 205 colon = tested on: COLO 205 colon

O=C(O)c1cccc2c1C(=O)N(c1ccc3c(c1)Cc1ccccc1-3)C2=O
growth (NCI-H23 lung): 122%
growth (NCI-H226 lung): 111%
growth (NCI-H322M lung): 111%
growth (HOP-62 NSCLC): 112%
growth (NCI-H460 lung): 117%
growth (HOP-92 NSCLC): 109%
growth (NCI-H522 lung): 92.3%
growth (A549/ATCC NSCLC): 98.6%
growth (786-0 renal): 107%
growth (COLO 205 colon): 121%

Clc1ccc2c(NCCNc3nc(-c4ccccc4)cc(-c4ccccc4)n3)ccnc2c1
growth (NCI-H23 lung): -47.3% (active)
growth (NCI-H226 lung): -56.2% (active)
growth (NCI-H322M lung): -10.5% (active)
growth (HOP-62 NSCLC): -73.6% (active)
growth (NCI-H460 lung): -73% (active)
growth (HOP-92 NSCLC): -66.8% (active)
growth (NCI-H522 lung): -69.9% (active)
growth (A549/ATCC NSCLC): -75.2% (active)
growth (786-0 renal): -90.8% (active)
growth (COLO 205 colon): -72.2% (active)

N#Cc1cnc2cc(OC[C@@H](O)CO)c(NC(=O)C3CCCC3)cc2c1Nc1ccc(OCc2cccc(F)c2)c(Cl)c1
growth (NCI-H23 lung): 13.6%
growth (NCI-H226 lung): 38.5%
growth (NCI-H322M lung): 35.7%
growth (HOP-62 NSCLC): -51.9% (active)
growth (NCI-H460 lung): 0.536% (active)
growth (HOP-92 NSCLC): -37.2% (active)
growth (NCI-H522 lung): -58.5% (active)
growth (A549/ATCC NSCLC): 47.9%
growth (786-0 renal): 43.6%
growth (COLO 205 colon): 49.6%

Cc1[c-]onc1C.Cc1[c-]onc1C.[Ag].[Ag].[NH-]S(=O)(=O)c1ccc(N=Nc2cc(N=Nc3ccc(S([NH-])(=O)=O)cc3)c3c(NC(=O)C(Cl)Cl)cccc3c2OC(=O)C(Cl)Cl)cc1
growth (NCI-H23 lung): 94.8%
growth (NCI-H226 lung): 94.8%
growth (NCI-H322M lung): 96%
growth (HOP-62 NSCLC): 84.7%
growth (NCI-H460 lung): 57.3%
growth (HOP-92 NSCLC): 6.01% (active)
growth (NCI-H522 lung): -85.7% (active)
growth (A549/ATCC NSCLC): 80.5%
growth (786-0 renal): 104%
growth (COLO 205 colon): -46.9% (active)

COc1ccc2nc(-c3cc(-c4cc(OC)c(OC)c(OC)c4)n[nH]3)[nH]c2c1
growth (NCI-H23 lung): 7.44% (active)
growth (NCI-H226 lung): -48.9% (active)
growth (NCI-H322M lung): 31.1%
growth (HOP-62 NSCLC): -1.25% (active)
growth (NCI-H460 lung): 25.2%
growth (HOP-92 NSCLC): 22%
growth (NCI-H522 lung): -15.1% (active)
growth (A549/ATCC NSCLC): 6.33% (active)
growth (786-0 renal): 59.5%
growth (COLO 205 colon): -20% (active)

Fc1ccc(Nc2ccc3c(OCCCN4CCOCC4)cccc3n2)cc1F
growth (NCI-H23 lung): 79%
growth (NCI-H226 lung): 64.6%
growth (NCI-H322M lung): 73.3%
growth (HOP-62 NSCLC): 89.6%
growth (NCI-H460 lung): 55.7%
growth (HOP-92 NSCLC): 63.9%
growth (NCI-H522 lung): 83.8%
growth (A549/ATCC NSCLC): 75.4%
growth (786-0 renal): 74%
growth (COLO 205 colon): -7.44% (active)

Cc1cc2nc3c4cc(N)ccc4n(CCN(C)C)c3nc2cc1C
growth (NCI-H23 lung): 6.58% (active)
growth (NCI-H226 lung): 1.78% (active)
growth (NCI-H322M lung): 7.13% (active)
growth (HOP-62 NSCLC): 19%
growth (NCI-H460 lung): 0.661% (active)
growth (HOP-92 NSCLC): 37.6%
growth (NCI-H522 lung): 13.2%
growth (A549/ATCC NSCLC): 5.34% (active)
growth (786-0 renal): 26.2%
growth (COLO 205 colon): -18.5% (active)

N=c1ccc2nc3c(cc(N)c4ccccc43)oc-2c1
growth (NCI-H23 lung): -80.4% (active)
growth (NCI-H226 lung): -61.3% (active)
growth (NCI-H322M lung): -34.2% (active)
growth (HOP-62 NSCLC): -97.7% (active)
growth (NCI-H460 lung): -77.3% (active)
growth (HOP-92 NSCLC): 21.7%
growth (NCI-H522 lung): -70.1% (active)
growth (A549/ATCC NSCLC): -44% (active)
growth (786-0 renal): -90.7% (active)
growth (COLO 205 colon): -100% (active)

O=C1c2cccc3cccc(c23)C(=O)N1CC#Cc1ccc2c3c(cccc13)C(=O)N(CCN1CCNCC1)C2=O
growth (NCI-H23 lung): 73.7%
growth (NCI-H226 lung): 102%
growth (NCI-H322M lung): 98.6%
growth (HOP-62 NSCLC): 110%
growth (NCI-H460 lung): 73.1%
growth (HOP-92 NSCLC): 87.7%
growth (NCI-H522 lung): 99.8%
growth (A549/ATCC NSCLC): 109%
growth (786-0 renal): -2.58% (active)
growth (COLO 205 colon): 93.5%

c1ccc(CN2C(c3ccccc3)=Nc3ccccc3C2c2c[nH]c3ccccc23)cc1 (stereo not given)
growth (NCI-H23 lung): 27.4%
growth (NCI-H226 lung): 59.3%
growth (NCI-H322M lung): 60.6%
growth (HOP-62 NSCLC): 47.1%
growth (NCI-H460 lung): 43.4%
growth (HOP-92 NSCLC): -2.7% (active)
growth (NCI-H522 lung): 51.7%
growth (A549/ATCC NSCLC): 65.5%
growth (786-0 renal): 46.7%
growth (COLO 205 colon): 18.3%

COc1cc(/C=C/c2cc(/C=C/c3ccc(O)c(OC)c3)n(-c3ccc(Cl)cc3)c(=O)n2)ccc1O
growth (NCI-H23 lung): 93.7%
growth (NCI-H226 lung): 91.3%
growth (NCI-H322M lung): 82%
growth (HOP-62 NSCLC): 90.1%
growth (NCI-H460 lung): 92.3%
growth (HOP-92 NSCLC): 88.6%
growth (NCI-H522 lung): 91.3%
growth (A549/ATCC NSCLC): 98.1%
growth (786-0 renal): 92.6%
growth (COLO 205 colon): 91.3%

O=C1/C(=C\c2ccco2)SC(=S)N1CCc1ccc(O)cc1
growth (NCI-H23 lung): 101%
growth (NCI-H226 lung): 101%
growth (NCI-H322M lung): 90.6%
growth (HOP-62 NSCLC): 98.1%
growth (NCI-H460 lung): 106%
growth (HOP-92 NSCLC): 61.2%
growth (NCI-H522 lung): 68.9%
growth (A549/ATCC NSCLC): 99.7%
growth (786-0 renal): 99.4%
growth (COLO 205 colon): 126%

C=C1C(=O)O[C@H]2[C@H]1CC/C(COC(=O)NCc1c[nH]c3ccccc13)=C\CC[C@@]1(C)O[C@@H]21
growth (NCI-H23 lung): 68.3%
growth (NCI-H226 lung): 88.8%
growth (NCI-H322M lung): 84.5%
growth (HOP-62 NSCLC): 65.2%
growth (NCI-H460 lung): 74.7%
growth (HOP-92 NSCLC): 107%
growth (NCI-H522 lung): -35.2% (active)
growth (A549/ATCC NSCLC): 82.5%
growth (786-0 renal): 44.6%
growth (COLO 205 colon): -20.4% (active)

Cc1cccc2c1NC(=O)[C@@]21[C@H](C(=O)c2ccccc2)[C@]2(C(=O)Nc3ccccc32)[C@H]2CCCN21
growth (NCI-H23 lung): 38.4% [100 µM]
growth (NCI-H226 lung): 13% [100 µM]
growth (NCI-H322M lung): 48.8% [100 µM]
growth (HOP-62 NSCLC): 4.33% [100 µM] (active)
growth (NCI-H460 lung): 12.3% [100 µM]
growth (HOP-92 NSCLC): -25.2% [100 µM] (active)
growth (NCI-H522 lung): 17% [100 µM]
growth (A549/ATCC NSCLC): 15% [100 µM]
growth (786-0 renal): 15.3% [100 µM]
growth (COLO 205 colon): 33.1% [100 µM]

O=C(N/N=C\c1c(O)ccc2ccccc12)C1CC1
growth (NCI-H23 lung): 36.4%
growth (NCI-H226 lung): 79.6%
growth (NCI-H322M lung): 33.7%
growth (HOP-62 NSCLC): 55.8%
growth (NCI-H460 lung): 32.9%
growth (HOP-92 NSCLC): 43.1%
growth (NCI-H522 lung): 11.6%
growth (A549/ATCC NSCLC): 58.4%
growth (786-0 renal): 49.6%
growth (COLO 205 colon): 96.3%

O=[N+]([O-])c1cccc(/C=N\Nc2ccccc2)c1
growth (NCI-H23 lung): 88.5%
growth (NCI-H226 lung): 70.1%
growth (NCI-H322M lung): 81.1%
growth (HOP-62 NSCLC): 84%
growth (NCI-H460 lung): 77.1%
growth (HOP-92 NSCLC): 66%
growth (NCI-H522 lung): 54.9%
growth (A549/ATCC NSCLC): 67.4%
growth (786-0 renal): 74.4%
growth (COLO 205 colon): 85.4%

C[C@@H](C(=O)O)c1ccc2c3cc(Cl)ccc3n(Cc3cc(=O)oc4ccc(Cl)cc34)c2c1
growth (NCI-H23 lung): 95.6%
growth (NCI-H226 lung): 103%
growth (NCI-H322M lung): 86.3%
growth (HOP-62 NSCLC): 103%
growth (NCI-H460 lung): 111%
growth (HOP-92 NSCLC): 108%
growth (NCI-H522 lung): 90.7%
growth (A549/ATCC NSCLC): 102%
growth (786-0 renal): 95.9%
growth (COLO 205 colon): 113%
